High-throughput results: PubChem, National Center for Advancing Translational Sciences (NCATS)
Sampled rows, rich in hits. Any-hit rate of the full collection: about 7.1%.
ATXN2 expr inh = reduces ATXN2 reporter expression in HEK-293 cells. HEK-293 ATXN2-luciferase reporter, luminescence, 24 h. Potency, µM (doses to about 57 µM), inactives show at the highest dose activity change, negative = inhibition, hits mostly inhibitors. 0.72% of 360,000 active. AID 1745845; note: potency is the fitted concentration of half-maximal effect; % is set by controls: 0 for no effect and ±100 for the full control effect; nearly all actives have a fitted effect of over 55% in size
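qHTS (up to 57 uM final) was run with 24 h compound exposure of reporter cells at 37 °C. Each well was multiplexed: SteadyGlo luminescence measured ATXN2-luciferase expression after a fluorogenic Gly-Phe-AFC viability readout (25 uM final).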
MCF10A rereplic = DNA re-replication induction in MCF 10a cells | MCF 10A DNA re-replication, Hoechst nuclear intensity, 48 h | 2.9% of 350,000 active | Potency, µM (titrated, usually from 46.1 µM), inactives show at the top dose activity, positive = re-replication, actives largely listed as activators; note: potency is the fitted concentration of half-maximal effect; % of control where 0% means no effect; nearly all actives have a fitted effect of over 50% in size
ATXN viability = viability counter-screen for ATXN expression inhibitors; S2 cells (HEK-293 line with an ATXN2-luciferase reporter) viability, CellTiter-Fluor protease fluorescence, 24 h; Potency, µM (top dose mostly 56.7 µM), usual class: cytotoxic; 0.49% of 400,000 active; note: potency is the fitted concentration of half-maximal effect; nearly all actives have a fitted effect of over 40% in size
SW480 rereplic = DNA re-replication induction in SW480 cells. SW480 DNA re-replication, Hoechst DNA content imaging, 48 h. Potency, µM (highest dose often 46.1 µM), inactives show at the top dose re-replication activation, most hits filed as activators. 1.8% of 340,000 active; note: potency is the fitted concentration of half-maximal effect; % of control where 0% means no effect; nearly all actives have a fitted effect of over 55% in size
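Readout is total intensity of Hoechst-stained nuclei, excited at 405 nm and collected at 500-530 nm. Compound treatment lasted 48 hr at 37 C in 5% CO2 before staining.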
PINK1 expr mod = modulators of PINK1 expression. 0.2% of 410,000 active. PINK1 immunofluorescence, high-content cytometry, 24 h. Potency, µM (doses to about 76.6 µM), inactives show top-dose activation (PINK1 increase), hits mostly activators. AID 624263; active = well fitted activation curve with a large enough effect; inconclusive = small, poorly fitted or top-dose-only effect; cell line not stated here; note: potency is the fitted concentration of half-maximal effect; % of control where 0% means no effect; nearly all actives have a fitted effect of over 65% in size
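Decision-based qHTS: stable cells, 24 h exposure to five compound concentrations, CCCP as control. Fixed cells stained for PINK1 plus nuclear, mitochondrial and cell markers, cytometer read.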
IL-1B inflam inh = blocks inflammasome-driven IL-1 beta release | activity change, % at 57.5 µM | 4.7% of 360,000 active | THP-1 LPS/ATP IL-1B secretion, AlphaLISA, 16 h; hits give low values | AID 743279; in the data active = activity change below about -50%; inconclusive = mostly about -30% to -49%; note: % is set by controls: 0 for no effect and ±100 for the full control effect
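THP-1 cells pretreated 1 hr with compounds (up to 57.5 uM final), then stimulated with LPS (250 ng/mL final) plus ATP (1.25 mM final); secreted IL-1B measured by AlphaLISA after 16 hr, decreased signal indicating inhibition.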
Starred values were filed as active, the others as inactive; i = inactive; ? = inconclusive; . = no result shown; [ ] = remark or other dose. Unless noted, calls come from the whole dose curve; as a rule, active = well fitted curve in the direction sought with a large enough effect; inconclusive = small, poorly fitted or top-dose-only effect, or another doubt; inactive = no such curve, though single readings can be large; an effect the other way counts as inactive or inconclusive.

SMILES	ATXN2 expr inh	MCF10A rereplic	ATXN viability	SW480 rereplic	PINK1 expr mod	IL-1B inflam inh
CCn1c(CNc2ccc(Cl)cc2)nnc1SCC(=O)OC1CCCCC1	-11%	13µM*	i	2%	4%	-10
Cc1coc2c1C(=O)C(=O)c1c-2ccc2c(C)cccc12	?	?	.	5.2µM*	2%	-12
Cc1ccc(-n2ncc3c(NCc4ccco4)ncnc32)cc1C	.	0%	i	?	1%	0
CCOc1ccc(N(C(=O)c2snc(C(N)=O)c2N)C(C(=O)NCC2CCCO2)c2ccc(C)o2)cc1 (configuration not stated)	-15%	5%	i	3%	0%	-27
O=C(NCCc1ccccc1)c1ccc2c(c1)CCN2S(=O)(=O)c1ccccc1	14%	.	i	.	-1%	.
Cc1cc(C)c(S(=O)(=O)N2CCN(C(=O)CCn3nc(C)c(C)c3C)CC2)c(C)c1	-8%	-2%	i	0%	1%	-84*
COCCNc1nc(NCc2cccc(OC)c2)c2sc(-c3ccccc3)cc2n1	-24%	.	?	.	?	-112*
COc1ccc2c(c1)CC[C@H]1[C@@H]2CC[C@]2(C)[C@@H](NCCCCCCN3C(=O)C=CC3=O)CC[C@H]12	40%	.	.	.	.	.
O=C(/C=C/c1ccccc1F)c1cccc([N+](=O)[O-])c1	.	21µM*	?	86%	-1%	-9
Cc1oc(-c2cccc(Cl)c2)nc1CN1CCC(C(=O)NCCc2ccc(Cl)cc2)CC1	1%	.	i	.	-1%	.
FC(F)(F)c1cccc(Cn2c3[n+](c4ccc(C(F)(F)F)cc42)CCCCC3)c1	-27%	10%	i	1%	10%	-77*
CCOc1cc(C#N)c(NC(=O)c2ccco2)cc1OCC	-22%	?	?	9.2µM*	12%	21
COc1ccc(CNC(=O)c2cnc3sc(N4CCCC4)nn3c2=O)cc1OC	.	.	.	.	0%	.
Cc1c([N+](=O)[O-])cc(C(=O)Nc2ccc(Cc3ccncc3)cc2)cc1[N+](=O)[O-]	?	1%	i	-4%	1%	?
COc1cccc(C(=O)Nc2ccc(Oc3cccc(C(F)(F)F)c3)nc2)c1	?	?	?	?	6%	-80*
O=C(Nc1ccccc1)N1CCN(c2nc3ccccc3s2)CC1	-13%	4%	i	0%	2%	0
Cc1cc(C)nc(Sc2ccc3nnc(C(F)(F)C(F)(F)C(F)(F)F)n3n2)n1	5%	?	i	15µM*	.	?
COc1cc([N+](=O)[O-])cc2sc(NC(=O)c3c(F)cccc3F)nc12	-23%	0.73µM*	i	0%	0%	2
CO[C@H]1[C@H](NC(=O)c2cccs2)c2ccccc2C12CCN(Cc1cccn1-c1cccnc1)CC2	.	.	?	.	0%	.
Cc1ccc(NC(=O)CSc2nc3ccccc3nc2Cc2ccccc2)c(C)c1	-2%	.	i	.	-5%	.
O=C(Nc1ccc2c(c1)CCC2)c1ccc(Br)o1	33%	21µM*	i	-1%[9.22 µM]	0%	-3
O=[N+]([O-])c1ccc(OC(F)F)c(/C=N/n2cnnc2)c1	-15%	0%	i	3.3µM*	6%	32
Clc1nnc(N2CCCCC2)c2ccccc12	0%	?	i	?	-4%	-81*
CC(C)OCCCNC(=O)c1c(N)n(/N=C/c2ccccn2)c2nc3ccccc3nc12	-20%	4.1µM*	i	21µM*	2%	-10
CCOC(=O)c1cc(-c2ccccc2)n(CCCC(=O)Nc2ccc(CC)cc2)c1C	.	.	.	.	0%	.
SMILES	ATXN2 expr inh	MCF10A rereplic	ATXN viability	SW480 rereplic	PINK1 expr mod	IL-1B inflam inh
CCc1cccc(C)c1NC(=O)Cn1ccn(-c2cccc(OC)c2)c(=O)c1=O	.	.	.	.	1%	.
Cc1ccc(Nc2nc(N)nc(CN3CCN(c4ccccc4)CC3)n2)cc1Cl	-9%	18µM*	i	10%	-4%	?
O=C(Oc1ccccc1C(=O)N1CCOCC1)c1ccc(Br)cc1	-11%	1%	?	-3%	-8%[38.3 µM]	-12
Cc1ccc(-n2nc(C(=O)N(C)c3ccccc3Cl)c3c4ccccc4n(C)c3c2=O)cc1	-7%	.	i	.	0%	.
N/C(Cc1ccc([N+](=O)[O-])cc1)=N\OC(=O)Cc1ccc(Cl)cc1	-2%	0%	i	0%	0%	-57*
COc1ccc(-c2noc(CCCC(=O)O)n2)cc1	4µM*	189%[0.0737 µM]	i	-5%	-3%	0
COc1cc(OC)nc(Nc2nc(C(N)c3ccccc3Cl)cs2)n1 (configuration not stated)	-18%	.	?	.	6%	.
CCc1ccccc1Nc1nn2c(=O)c3ccc(C(=O)NC(C)c4ccccc4)cc3nc2s1 (configuration not stated)	?	.	?	.	1%	.
CCCCOc1ccc(C(=O)NCC2(N3CCN(C)CC3)CCCCC2)cc1	.	.	.	.	0%	.
O=C(Nc1cccc(F)c1)c1ccc2oc(=O)n(Cc3ccccc3)c2c1	-2%	.	i	.	8%	.
COC(=O)c1c(C)n(-c2ccccc2)c2ccc(O)cc12	6%	?	i	?	9%[38.3 µM]	23
CCn1cc(C(=O)NCCN(CC(C)C)CC(C)C)c(=O)c2cc(S(=O)(=O)N(C)C3CCCCC3)ccc21	0%	.	i	.	1%	.
OC[C@@H]1CN(Cc2ccc(F)cc2)C[C@H](n2cnc3c(N4CCCC4)ncnc32)O1	2%	.	i	.	0%	-91*
CC1CN(C(=O)/C=C/c2ccc([N+](=O)[O-])s2)CC(C)O1 (configuration not stated)	-24%	?	i	8.2µM*	24%	-23
COc1cc(CN2CCCC(C(=O)c3ccc4c5c(cccc35)CC4)C2)cc(OC)c1O (configuration not stated)	?	21µM*	i	?	4%	-7
Cc1nnc(SCC(=O)Nc2ccc([N+](=O)[O-])cc2)n1CC1CCCO1 (configuration not stated)	-12%	3%	i	23µM*	0%	15
Cc1cc[n+](CC(=O)Nc2cc(C(F)(F)F)ccc2Cl)cc1	-7%	23µM*	i	-2%	-5%[38.3 µM]	-14
CC(=O)Nc1ccccc1-c1nc2ccccc2n(C(C)C(=O)c2ccc(C)c(C)c2)c1=O (configuration not stated)	-14%	.	i	.	0%	.
CCN1CCN(C(=O)C2CCC(CNS(=O)(=O)c3ccccc3)CC2)CC1 (configuration not stated)	2%	4%	i	-10%	.	10
Cc1ccc(/C=N/NC(=O)CSc2nc3ccccc3c(=O)n2-c2ccccc2C)s1	-19%	-35%	?	0.52µM*	3%	-9
O=C(N/N=C/c1c(-c2ccccc2)[nH]c2ccccc12)c1cccnc1	9%	?	i	23µM*	12%	?
Cc1ncc2c(c1CNC(=O)/C=C/c1cccs1)CCN(C(=O)C1CCCO1)C2 (configuration not stated)	.	.	i	.	0%	.
